Measured values published in PubChem BioAssay (Tox21).
Inconclusive results are not listed. Values without a mark were called inactive. The source made the active and inactive calls. Calls follow the shape of the dose curve; as a rule, active = well fitted curve in the direction sought with a large enough effect in the repeat runs; inconclusive = weak or mixed curves; inactive = no such curve, though single readings can be large; an effect the other way counts as inactive or inconclusive.

Target: Nuclear receptor subfamily 1 group I member 3 (Homo sapiens) (UniProt Q14994)
Assay: qHTS assay to identify small molecule antagonists of the constitutive androstane receptor (CAR) signaling pathway (AID 1224838);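 also: HepG2 cells stably expressing hCAR with CYP2B6 luciferase reporter stimulated by CITCO; nearly all actives have a fitted effect of over 40% in size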
Conditions: HepG2-CYP2B6-hCAR luciferase, CITCO-stimulated, 24 h; series mostly up to 92.4 µM; activity, negative = inhibition: at the top concentration
How it was run: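 Cell line: HepG2 double-stable for hCAR and CYP2B6-2.2kb reporter. Agonist: CITCO, 50 nM final. Compounds: 15 concentrations, 24 h, 37 C. Detection: ONE-Glo luminescence.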
% is scaled to controls: 0 for no effect and ±100 for the full control effect.

Sequence of Nuclear receptor subfamily 1 group I member 3 (Homo sapiens) (Q14994 whole entry, looked up): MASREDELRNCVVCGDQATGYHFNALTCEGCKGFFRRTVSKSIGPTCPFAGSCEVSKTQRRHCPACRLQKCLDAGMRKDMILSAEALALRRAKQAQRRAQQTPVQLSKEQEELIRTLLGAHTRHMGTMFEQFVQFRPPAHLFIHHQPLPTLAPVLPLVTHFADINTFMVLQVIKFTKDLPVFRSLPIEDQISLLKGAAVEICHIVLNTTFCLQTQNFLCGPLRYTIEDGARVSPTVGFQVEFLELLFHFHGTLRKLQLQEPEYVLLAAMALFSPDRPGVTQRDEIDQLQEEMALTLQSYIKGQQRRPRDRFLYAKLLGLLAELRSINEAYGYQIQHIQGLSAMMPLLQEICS

Row | Compound | activity, negative = inhibition
1 | CC(=O)c1ccc2ccccc2c1 | 49.3%
2 | CCCCc1nc(Cl)c(CO)n1Cc1ccc(-c2ccccc2-c2nn[nH]n2)cc1 | -3.91% [at 42.5 µM]
3 | COC(=O)Nc1ccc(Cl)c(Cl)c1 | 122%
4 | NC(=O)N1c2ccccc2CC(=O)c2ccccc21 | 40.7% [at 42.5 µM]
5 | CO/N=C(\C(=O)N[C@@H]1C(=O)N2C(C(=O)O)=C(CSc3nc(=O)c(O)nn3C)CS[C@H]12)c1csc(N)n1 | 1.45% [at 42.5 µM]
6 | CC1=NN(c2cc(S(=O)(=O)O)ccc2Cl)C(=O)C1N=Nc1ccccc1 (stereo unspecified) | 35.3%
7 | COc1ccc2cc1Oc1cc3c(cc1OC)CC[N+](C)(C)[C@H]3Cc1ccc(cc1)Oc1c(OC)c(OC)cc3c1[C@@H](C2)[N+](C)(C)CC3 | -13.8% [at 42.5 µM]
8 | CCCC(C)C(=O)OCC (stereo unspecified) | 5.17%
9 | COc1c(N2CCNC(C)C2)c(F)cc2c(=O)c(C(=O)O)cn(C3CC3)c12 (stereo unspecified) | -16.2% [at 42.5 µM]
10 | Nc1ccccn1 | -3.97%
11 | O=C(CO)[C@@H](O)[C@H](O)[C@@H](O)CO | -7.76% [at 42.5 µM]
12 | COc1ccnc(CS(=O)c2nc3cc(OC(F)F)ccc3[nH]2)c1OC (stereo unspecified) | 72.7%
13 | NC(CCC(=O)O)C(=O)O (stereo unspecified) | -2.26%
14 | CC(=O)c1ccccc1[N+](=O)[O-] | 22.8%
15 | CC(C)(C)c1ccc(-c2ccc(C(C)(C)C)cc2)cc1 | 8.09%
16 | c1ccc2sc(SN3CCOCC3)nc2c1 | 93.6% [at 42.5 µM]
17 | CCOC(=O)COc1cc(-n2ncc(C(F)(F)F)c(C)c2=O)c(F)cc1Cl | 37.4%
18 | COc1cc(-c2ccc(=O)[nH]n2)ccc1OC(F)F | 95% [at 42.5 µM]
19 | CCOC(=O)C(=O)CCCCCCl | -20.6% [at 42.5 µM]
20 | CCN1CCOCC1 | 18.8%
21 | C[C@H]1[C@H](NC(=O)/C(=N/OC(C)(C)C(=O)O)c2csc(N)n2)C(=O)N1S(=O)(=O)O (stereo in doubt) | 9.4% [at 42.5 µM]
22 | Nc1ccncc1N | -0.65% [at 42.5 µM]
23 | OCCCCCO | -14.9%

Target: Nuclear receptor subfamily 1 group I member 3 (Homo sapiens) (UniProt Q14994)
Assay: qHTS assay to identify small molecule agonists of the constitutive androstane receptor (CAR) signaling pathway (AID 1224839); also: nearly all actives have a fitted effect of over 15% in size; also: potency is read from the fitted curve at half-maximal effect;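 as to activation: HepG2 cells stably carrying human CAR and a CYP2B6 luciferase reporter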
Conditions: HepG2 hCAR CYP2B6-luciferase, agonist mode, 24 h; series mostly up to 92.4 µM; activation: at the top concentration
How it was run: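 HepG2-CYP2B6-hCAR cells, 2500/well, 4 h pre-incubation; compounds 15 conc.; PK11195 0.75 uM final; 24 h, 37 C/5% CO2; ONE-Glo luciferase read.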

Row | Compound | activation | Potency
24 | CC(=O)c1ccc2ccccc2c1 | 15.1% | 
25 | CCCCc1nc(Cl)c(CO)n1Cc1ccc(-c2ccccc2-c2nn[nH]n2)cc1 | -4.05% [at 42.5 µM] | 
26 | COC(=O)Nc1ccc(Cl)c(Cl)c1 |  | 60.8 µM (active)
27 | NC(=O)N1c2ccccc2CC(=O)c2ccccc21 | 7.44% [at 42.5 µM] | 
28 | CO/N=C(\C(=O)N[C@@H]1C(=O)N2C(C(=O)O)=C(CSc3nc(=O)c(O)nn3C)CS[C@H]12)c1csc(N)n1 | -1.98% [at 42.5 µM] | 
29 | CC1=NN(c2cc(S(=O)(=O)O)ccc2Cl)C(=O)C1N=Nc1ccccc1 (stereo unspecified) | 11.6% | 
30 | COc1ccc2cc1Oc1cc3c(cc1OC)CC[N+](C)(C)[C@H]3Cc1ccc(cc1)Oc1c(OC)c(OC)cc3c1[C@@H](C2)[N+](C)(C)CC3 | -0.234% [at 42.5 µM] | 
31 | CCCC(C)C(=O)OCC (stereo unspecified) | -1.19% | 
32 | COc1c(N2CCNC(C)C2)c(F)cc2c(=O)c(C(=O)O)cn(C3CC3)c12 (stereo unspecified) | -2.1% [at 42.5 µM] | 
33 | Nc1ccccn1 | -3.17% | 
34 | O=C(CO)[C@@H](O)[C@H](O)[C@@H](O)CO | -2.23% [at 42.5 µM] | 
35 | COc1ccnc(CS(=O)c2nc3cc(OC(F)F)ccc3[nH]2)c1OC (stereo unspecified) | 10.1% | 
36 | NC(CCC(=O)O)C(=O)O (stereo unspecified) | 2.03% | 
37 | CC(=O)c1ccccc1[N+](=O)[O-] | 2.17% | 
38 | CC(C)(C)c1ccc(-c2ccc(C(C)(C)C)cc2)cc1 | 4.11% | 
39 | CCOC(=O)COc1cc(-n2ncc(C(F)(F)F)c(C)c2=O)c(F)cc1Cl | 3.48% | 
40 | CCN[C@H]1C[C@H](C)S(=O)(=O)c2sc(S(N)(=O)=O)cc21 | -0.178% [at 42.5 µM] | 
41 | COc1cc(-c2ccc(=O)[nH]n2)ccc1OC(F)F | 1.84% [at 42.5 µM] | 
42 | CCOC(=O)C(=O)CCCCCCl | -0.351% [at 42.5 µM] | 
43 | CCN1CCOCC1 | 9.42% | 
44 | C[C@H]1[C@H](NC(=O)/C(=N/OC(C)(C)C(=O)O)c2csc(N)n2)C(=O)N1S(=O)(=O)O (stereo in doubt) | -1.26% [at 42.5 µM] | 
45 | Nc1ccncc1N | 2.01% [at 42.5 µM] | 
46 | OCCCCCO | 2.25% | 
